Compound activity (PubChem)
Compounds with a hit are over-represented: about 12% of the library has one in this group of screens.
NS1 inh: qHTS Assay for Inhibitors of Influenza NS1 Protein Function. actives 0.4% (n = 270,000). Potency, µM (series often up to 46.1 µM), without a hit: top-dose activity, positive = more growth; note: potency is the fitted concentration of half-maximal effect; actives are rising curves; nearly all actives have a fitted effect of over 50% in size
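Compounds were scored for reversing the slow growth caused by influenza A NS1 in S. cerevisiae, measured by optical density at 600 nm. Assay medium contained 2% galactose at pH 6.0; NS1-free yeast of the same strain were the positive control.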
CHX counter: Cycloheximide Counterscreen for Small Molecule Inhibitors of Shiga Toxin | actives 12% (n = 300,000) | max response, % | AID 2314, 2010 | cell reporter, cycloheximide protein synthesis inhibition counterscreen; in the data active = max response mostly above about 13%, no sharp cut-off; inactive = mostly below about 14%; note: read at 38.3 µM for the half of the compounds with a filed dose; 0% is about no effect
Shiga toxin inh: A qHTS for Small Molecule Inhibitors of Shiga Toxin | Vero cells, Shiga toxin protein synthesis inhibition reporter | inhibition, % at 38.7 µM | actives 9.2% (n = 290,000); in the data active = inhibition mostly above about 28%, no sharp cut-off; inactive = mostly below about 43%; note: 0% is about no effect
SARS PLP yeast: qHTS of Yeast-based Assay for SARS-CoV PLP | S. cerevisiae expressing SARS-CoV PLpro, growth rescue | Potency, µM (doses to about 32.9 µM), for inactives: at the top dose activity, positive = growth rescue, most hits filed as activators | actives 0.19% (n = 330,000) | AID 485353, 2010; note: potency is the fitted concentration of half-maximal effect; 0% is about no effect; nearly all actives have a fitted effect of over 55% in size
Active calls of the source: *; ? = inconclusive; . = no result given; + = active, no number; ! = not active in a repeat; [ ] = dose if it differs, or a comment. Unless noted, calls come from the whole dose curve.

SMILES | NS1 inh | CHX counter | Shiga toxin inh | SARS PLP yeast
O=C(Nc1nccs1)c1ccc(COc2c(F)c(F)cc(F)c2F)cc1 | -0.9% | 56.1* | 79.5* | -0.9%
COc1ccc(/C=C/C(=O)NC(=S)N2CCSCC2)cc1 | . | 36.6* | 48.9 | 1.0%
CCSc1nnc2ccc(-c3cccs3)nn12 | . | 11.1 | 6.7 | 0.6%
CCN1CCCC1CNC(=O)c1cc2cc(F)ccc2[nH]1 (stereo not given) | 2.5% | -2.7 | -3.8 | -0.9%
CCOC(=O)c1c(C)nc(C)c2c(=O)oc3ccccc3c12 | . | 33.4* | 92.6* | 0.3%
Cc1nc(COC(=O)c2c(C)nn(-c3ccccc3)c2C)cs1 | -18.1% | 35.5* | 100.1* | 2.6%
O=C(Nc1cccnc1)C1COc2ccccc2O1 (stereo not given) | -22.9% | 8.2 | -12.3 | 3.0%
Cc1ccc(NC(=O)c2noc3c2CCc2ccccc2-3)cc1 | -5.7% | 34.4* | 47.5* | 9.5%
Cc1ccc(NC(=O)c2ccc(Br)o2)cc1S(=O)(=O)N(C)C | . | 24.3* | 78.5* | 2.1%
CC(C)c1ccc(CNCCCSc2ncccn2)cc1 | 8.7% | 1.0 | -11.3 | -1.3%
CN1CCN(c2ccc(C(=O)c3ccc(Br)cc3)cc2[N+](=O)[O-])CC1 | -10.8% | 7.1 | 39.6 | -3.0%
Cc1ccc(C(=O)COC(=O)CN2C(=O)C3C4CCC(C4)C3C2=O)cc1C (stereo not given) | -1.6% | 11.6* | 7.3 | -0.3%
O=C(CNC(=S)NC(=O)c1cccs1)c1ccccc1 | 6.1% | 66.3* | 89.6* | -41.9%
O=C(Nc1ccccc1)ON=C1CCCC1 | -28.3% | 23.3* | 38.6 | -71.8%
COc1cccc(-c2cc(C(=O)N3CCCCCC3)no2)c1 | -95.2% | 37.1* | 54.1* | -20.2%
O=C(NC1CCCC1)c1cc(-c2ccccc2O)on1 | -6.2% | 33.8* | 91.4* | -0.7%
CCOCCCNC(=O)c1ccc(OC)cc1 | 4.8% | 21.2* | 32.1 | -2.8%
Cc1cccc(NC(=O)/C(C#N)=C/c2ccccc2Cl)n1 | 6.3% | 10.0 | 41.5 | -0.6%
NNC(=O)c1ccc2[nH]c3c(c2c1)CCCC3 | . | 4.6 | 16.4 | 4.2%
Cc1ccc(/C=C/C(=O)c2cc(Br)ccc2OC(=O)c2ccco2)cc1 | -16.6% | 23.7* | 48.8* | -8.1%
O=[N+]([O-])c1ccccc1-c1cc(-c2cc(Cl)ccc2O)n[nH]1 | -48.0% | 21.8* | 50.4 | -68.4%
Cc1ccc(/C(N)=N/OC(=O)/C=C/c2ccccc2)cc1 | -155.7% | 23.3* | 54.9 | -24.8%
CCOC(=O)c1ccc(S(=O)(=O)NC2CCC(C)CC2)cc1 (stereo not given) | . | . | . | -3.0%
O=C(CCSc1ccccn1)Nc1ccc(Br)cc1 | -19.4% | 49.1* | 101.4* | -15.3%
Cc1ccc(/C(N)=N/OC(=O)c2cccc(F)c2)cc1 | -15.6% | 37.5* | 115.0* | 7.8%
SMILES | NS1 inh | CHX counter | Shiga toxin inh | SARS PLP yeast
COc1ccc(-c2cc(=O)oc3cc(OC(C)C(=O)NCc4ccccn4)ccc23)cc1 (stereo not given) | -33.8% | -1.2 | 7.0 | 3.98µM*
Cc1ccccc1NC(=O)Nc1ccc2c(c1)OCO2 | -0.6% | 44.4* | 76.6* | -2.9%
CN(C)c1ccc(NC(=O)CCCc2ccccc2)cc1 | -5.8% | 35.9* | 100.2* | -6.5%
COCCn1c(-c2ccccc2)csc1=Nc1cccnc1 | . | 8.6 | -5.7 | -9.2%
Cc1ccc(Nc2nc(-c3sc(NC(=O)c4ccco4)nc3C)cs2)cc1 | ? | 19.6* | 35.9 | 1.6%
CCOC(=O)c1ccc(NC(=O)/C=C/c2cccs2)cc1 | -41.5% | 46.3* | 109.0* | -2.3%
Cc1ccc(NC(=O)C(C)C(=O)Nc2ccc(C)cc2)cc1 | . | -3.7 | -21.3 | -0.7%
Cc1ccc(NC(=S)C2=C(O)c3ccccc3N(C)S2(=O)=O)cc1 | -10.0% | -1.5 | 17.2 | -13.8%
Cc1ccc(NC(=O)CN(C)C(=O)C2COc3ccccc3O2)cc1 (stereo not given) | . | 10.9 | -5.3 | -0.6%
COc1ccc(-c2nn(-c3ccccc3F)cc2CNCCn2nc(C)cc2C)cc1 | 0.4% | -3.6 | 1.7 | 0.3%
O=C1CCC(C(=O)OCc2nnc(-c3ccc(Cl)cc3)o2)=NN1 | . | . | . | 1.7%
Cc1cc(C)cc(OC(=O)c2cccnc2)c1 | -2.3% | 1.8 | -0.7 | 1.3%
C#CCn1c(C)cc(C)c(S(=O)(=O)c2ccccc2)c1=O | 2.5% | 25.7* | 100.4* | -1.0%
COc1ccc(O)c(-c2cc(-c3ccccc3[N+](=O)[O-])[nH]n2)c1 | -25.1% | 24.8* | -3.5 | -2.9%
Cc1nnc2c3cnn(-c4ccc(Cl)cc4)c3ncn12 | -3.8% | 26.7* | 77.3* | 1.1%
COc1ccc(-c2nc(C#N)c(NC(C)C)o2)cc1 | -14.4% | 40.7* | 73.6* | -1.1%
CN(C)c1nc(OCC(=O)NC(C)(C)C)nc(N(C)C)n1 | -3.2% | -1.7 | -8.2 | -2.2%
C/C(=N/NC(=O)c1ccc(Cl)cc1Cl)c1cccnc1 | 0.2% | 29.4* | 24.8 | -0.3%
COc1cccc(-c2ccc(-c3noc(-c4cccs4)n3)c(OC)n2)c1 | 3.7% | -4.3 | -24.3 | -4.7%
O=C(CNC(=O)c1ccc(Cl)cc1Cl)OCCOc1ccccc1 | . | . | . | -10.6%
Nc1nc(-c2cccnc2)nc2sc3c(c12)CCCC3 | -36.0% | 30.6* | 89.5 | 3.7%
CCOc1ccc(OCCCCn2ccnc2)cc1 | 3.0% | 25.7* | 8.3 | -0.9%
COC(=O)[C@H](CCSC)NS(=O)(=O)c1ccccc1Br | 5.7% | -4.9 | -1.5 | -0.9%
COc1ccc(C2OC(=O)CC2C(=O)NCc2ccc(F)cc2)cc1OC (stereo not given) | . | 7.3 | 16.7 | 0.6%
NNc1ccccc1 | . | 14.4*! | 11.3 | .
SMILES | NS1 inh | CHX counter | Shiga toxin inh | SARS PLP yeast
CN1CCN(CC(=O)Nc2ccc(OC(F)(F)F)cc2)CC1 | 14.0% | 5.0 | -4.0 | 1.4%
N#Cc1ccccc1S(=O)(=O)N1CCN(C(=O)c2cn(-c3ccccc3)nc2-c2cccnc2)CC1 | . | . | . | -7.5%
COc1ccc2nc(SCC(=O)NC3CCCCC3)[nH]c2c1 | -8.2% | -1.0 | 47.5 | -0.4%
O=C(COc1ccc(F)cc1)N1CCc2ccccc2C1 | -6.4% | 32.4* | 26.2 | -2.1%
c1ccc(-c2csc(N3CCSCC3)n2)cc1 | . | 44.5* | 89.8* | -3.1%
O=C(NCc1ccccc1)c1cnc(Cl)c(Cl)c1 | 0.7% | 23.3* | 20.0 | -3.3%
Cc1cc(NC(=O)CSc2nnc(CNC(=O)c3ccc(C(C)(C)C)cc3)o2)no1 | 6.7% | -2.7 | -4.8 | -3.5%
O=C(Nc1ccccc1Cl)c1ccn[nH]1 | -5.7% | 19.8* | 110.5 | -4.6%
Cc1ccccc1C(=O)c1cccn1CC(=O)N1CCCCC1 | 3.0% | -2.6 | -2.9 | 3.7%
COc1cccc(OCC(=O)N2CCCc3ccccc32)c1 | -11.5% | 36.8* | 26.4 | -1.7%
CC(=O)Nc1ccccc1OCc1cnc(Cl)s1 | 2.7% | 1.0 | 6.9 | 0.5%
N#Cc1ccccc1CSCCNC(=O)Cc1c(F)cccc1Cl | -10.0% | 16.6* | 28.2 | 1.5%
O=C(CNC(=O)c1ccco1)Nc1ccc(OC(F)F)cc1 | 5.2% | -7.2 | -7.9 | 6.0%
Cc1cc(=O)oc2cc(NC(=O)c3cccc(S(C)(=O)=O)c3)ccc12 | 17.2% | 9.9 | 32.8 | -0.3%
COC(=O)c1ccc(CN(C)S(=O)(=O)c2cccs2)cc1 | 2.8% | 55.8* | 76.0* | -0.3%
CCC(C)NC(=S)Nc1ccccc1 (stereo not given) | -7.7% | 10.3 | -3.3 | 2.7%
